Among the data in PubChem BioAssay (NCATS) are Potency and outcome values, retold here.

SMILES strings stand for the structures. Records with an inconclusive call do not appear. The list shows a part of the results. The source made the active and inactive calls. Calls follow the shape of the dose curve; as a rule, active = well fitted curve in the direction sought with a large enough effect; inconclusive = small, poorly fitted or top-dose-only effect, or another doubt; inactive = no such curve, though single readings can be large; an effect the other way counts as inactive or inconclusive.

Experiment [1] concerns the target Furin (Homo sapiens) (UniProt P09958). The experiment is described as follows: Furin counterscreen qHTS for Zika virus inhibitors (AID 1347149). Also: nearly all actives have a fitted effect of over 70% in size. Also: potency is read from the fitted curve at half-maximal effect. Summed up: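 Fluorogenic cleavage of BOC-RVRR-AMC (2 microM final, Km ~15 µM) was monitored (ex 340, em 450 nm) at 37C after 15 min RT preincubation of 5 nM furin with compounds in HEPES pH 7.0 buffer with CaCl2 and Triton X-100. Percent inhibition was fitted to a 4-parameter Hill curve.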
On the technique in general: Counterscreens check selectivity or assay interference.

The test system of experiment [2] is Zika virus NS2B-NS3 protease (linked construct). The experiment is described as follows: Confirmatory screen NINDS AMC qHTS for Zika virus inhibitors (AID 1347152).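 Also: AMC fluorescence gain from cleaved Bz-Nle-KRR-AMC substrate over 15 min; top concentration of the series differs between compounds; nearly all actives have a fitted effect of over 70% in size.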 Summed up: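 Enzyme (1 nM, linked construct) was preincubated with compound for 15 minutes at room temperature in 10 mM Tris-HCl pH 8.0 with 0.01% Tween 20. Bz-Nle-Lys-Arg-Arg-AMC was then added to 10 microM, and AMC fluorescence was recorded immediately and after 15 minutes.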
On the technique in general: Quantitative high-throughput screening tests each substance at several concentrations.

Experiment [3] deals with Zika virus NS2B-NS3 protease (unlinked complex). Briefly: Confirmatory screen GU AMC qHTS for Zika virus inhibitors (AID 1347153). Also: nearly all actives have a fitted effect of over 70% in size. Summed up: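 Compounds were preincubated 15 min at room temperature with 25 nM noncovalent NS2B-NS3 protease at pH 8.0; AMC substrate added at 10 microM and 15-min fluorescence gain (340/450 nm) converted to percent inhibition, fitted 4-parameter.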

A short description of experiment [4]: Tertiary RLuc qRT-PCR qHTS assay for Zika virus inhibitors (AID 1347169). Also: top concentration of the series differs between compounds; nearly all actives have a fitted effect of over 55% in size. Summed up:
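Vero, 1,000 cells/well, o/n 37 C; cpd pinned in DMSO; ZIKV-RLuc Cambodian, MOI 1-2, 48-72 h 37 C; live-cell RLuc substrate, lum read at 1-1.5 h.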
(In general: Real-time PCR tracks product formation cycle by cycle.)

Experiment [5] in a line: ZIKV-mCherry secondary qHTS for Zika virus inhibitors (AID 1347158). Also: top concentration of the series differs between compounds. Summed up:
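Vero cells, 5,000/well, plated overnight at 37 °C, then compound added and infected with recombinant ZIKV-mCherry at MOI 1 for 48-72 h. PFA-fixed, Hoechst nuclear stain, high-content imaging; cells with mCherry intensity above 450 RFU scored infected, reported as percent infection.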

Experiment [6] deals with DNA repair nuclease/redox regulator APEX1 (Homo sapiens) (UniProt P27695). Briefly: Confirmation qHTS Assay for Inhibitors of the Human Apurinic/apyrimidinic Endonuclease 1 (APE1) (AID 2572). Also: potency is read from the fitted curve at half-maximal effect; nearly all actives have a fitted effect of over 30% in size. The conditions noted are these: purified APE1, fluorogenic abasic-site DNA cleavage. In a few lines: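 15 min RT compound–APE1 preincubation → add 50 nM final THF-abasic TAMRA/BHQ-2 dsDNA → immediate kinetic read, 3 × 60 s, Ex 525/Em 598 → Δ fluorescence (read 3 − read 1).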
DNA repair nuclease/redox regulator APEX1 (Homo sapiens), sequence (P27695 whole entry, looked up): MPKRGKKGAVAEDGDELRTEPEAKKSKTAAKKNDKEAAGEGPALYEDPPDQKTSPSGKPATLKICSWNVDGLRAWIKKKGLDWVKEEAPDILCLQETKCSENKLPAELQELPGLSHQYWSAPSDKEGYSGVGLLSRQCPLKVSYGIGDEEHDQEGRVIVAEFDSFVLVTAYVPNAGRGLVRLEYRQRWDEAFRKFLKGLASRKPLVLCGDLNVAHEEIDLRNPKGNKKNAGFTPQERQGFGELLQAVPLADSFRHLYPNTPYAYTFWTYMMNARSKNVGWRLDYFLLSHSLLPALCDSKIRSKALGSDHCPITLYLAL

Experiment [7] shares this target. The experiment is described as follows: qHTS FP-Based Assay for Inhibitors of the Human Apurinic/apyrimidinic Endonuclease 1 (APE1) (AID 2573). An excerpt: The apurinic/apyrimidinic endonuclease APE1 is the primary mammalian enzyme responsible for the removal of abasic (or AP) sites in DNA and functions centrally in the base excision DNA repair (BER) pathway. […] Thus, targeting APE1 could improve the efficacy of current treatment paradigms by promoting selective sensitization or protection of diseased and normal cells, respectively.
In order to gain insight into the mode of action of confirmed APE1 inhibitors, we implemented a miniaturized fluorescence polarization assay designed to report on compounds which competitively displace ds-DNA substrate. The fluorescence polarization assay has been implemented in 384- and 1536-well format for binding of TAMRA-labeled double-stranded DNA probe not containing a quencher. The binding of protein to DNA is inhibited by ATA, a general inhibitor of APE1 activity.
See also related primary fluorogenic assay (AID 2517). […]
Three uL of enzyme were dispensed to 1536-well Greiner black solid bottom plates. […] The plates were immediately transferred into ViewLux High-throughput CCD imager (Perkin-Elmer) in order to measure the reaction progress in kinetic mode (three reads every 60 seconds) using 525 nm excitation and 598 nm emission fluorescence protocol. The fluorescence intensity difference between the third and the first time points was used to compute reaction progress.

The nature of experiment [8]: Confirmatory screen GU Rhodamine qHTS for Zika virus inhibitors qHTS (AID 1347157). Also: nearly all actives have a fitted effect of over 70% in size. Also: potency is read from the fitted curve at half-maximal effect. Summed up:
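A qHTS format was used, with compound concentrations ranging up to 114 microM. Each compound was preincubated with 25 nM NS2B-NS3 protease, and the substrate was then added at 1.5 microM. Curves were fitted with a 4-parameter Hill model.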

Experiment [9] deals with Zika virus NS2B-NS3 protease (linked). The experiment is described as follows: 384 well plate NINDS AMC confirmatory qHTS for Zika virus inhibitors (AID 1347163). Also: potency is read from the fitted curve at half-maximal effect; nearly all actives have a fitted effect of over 50% in size. In a few lines:
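Linked protease 5/30/60 nM final; cpds up to 1 mM final, ~15 min preinc. Substrate Ac-VKTGKR-AMC 30 microM final. RT, dark, 25 min; FI ex 355/em 460; normalized to no-enzyme/no-inhibitor ctrls.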

The subject of experiment [10] is Zika virus NS2B-NS3 protease (linked construct). The experiment is described as follows: 384 well plate NINDS Rhodamine confirmatory qHTS for Zika virus inhibitors (AID 1347164).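 Also: fluorescence from protease cleavage of Ac-LKRR-rhodamine 110 substrate; potency is read from the fitted curve at half-maximal effect; nearly all actives have a fitted effect of over 65% in size.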 In a few lines: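 Enzyme (final 5/30/60 nM) + cpd (DMSO), ~15 min; add Ac-LKRR-Rd 10 microM final; 25 min RT, dark; FI ex 485/em 538; normalized to no-enzyme, no-inhibitor ctrls; aprotinin intraplate ctrl.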

Experiment [11] in a line: Primary qHTS for small molecule stabilizers of the endoplasmic reticulum resident proteome: Secreted ER Calcium Modulated Protein (SERCaMP) assay (AID 1508630). Summed up: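 GLuc-SERCaMP-expressing SH-SY5Y cells, pretreated 16 h with compound, are challenged with thapsigargin to empty ER calcium stores; after 4 h, coelenterazine is added directly to the medium and luminescence is imaged.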

Experiment [12] in a line: Confirmatory screen NINDS Rhodamine qHTS for Zika virus inhibitors (AID 1347161).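 Also: purified Zika NS2B-NS3 protease with linked NS2B cofactor domain and Rhodamine110 peptide substrate; series mostly up to about 110 µM; nearly all actives have a fitted effect of over 60% in size.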 In a few lines:
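Each compound, titrated, sat 15 min with 25 nM linked protease before 1.5 microM Rhodamine110 substrate went in. Fluorescence gain over the next 15 min, in pH 8.0 Tris with Tween 20, gave Hill-fitted curves.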

Furin (Homo sapiens), sequence (P09958 whole entry, looked up): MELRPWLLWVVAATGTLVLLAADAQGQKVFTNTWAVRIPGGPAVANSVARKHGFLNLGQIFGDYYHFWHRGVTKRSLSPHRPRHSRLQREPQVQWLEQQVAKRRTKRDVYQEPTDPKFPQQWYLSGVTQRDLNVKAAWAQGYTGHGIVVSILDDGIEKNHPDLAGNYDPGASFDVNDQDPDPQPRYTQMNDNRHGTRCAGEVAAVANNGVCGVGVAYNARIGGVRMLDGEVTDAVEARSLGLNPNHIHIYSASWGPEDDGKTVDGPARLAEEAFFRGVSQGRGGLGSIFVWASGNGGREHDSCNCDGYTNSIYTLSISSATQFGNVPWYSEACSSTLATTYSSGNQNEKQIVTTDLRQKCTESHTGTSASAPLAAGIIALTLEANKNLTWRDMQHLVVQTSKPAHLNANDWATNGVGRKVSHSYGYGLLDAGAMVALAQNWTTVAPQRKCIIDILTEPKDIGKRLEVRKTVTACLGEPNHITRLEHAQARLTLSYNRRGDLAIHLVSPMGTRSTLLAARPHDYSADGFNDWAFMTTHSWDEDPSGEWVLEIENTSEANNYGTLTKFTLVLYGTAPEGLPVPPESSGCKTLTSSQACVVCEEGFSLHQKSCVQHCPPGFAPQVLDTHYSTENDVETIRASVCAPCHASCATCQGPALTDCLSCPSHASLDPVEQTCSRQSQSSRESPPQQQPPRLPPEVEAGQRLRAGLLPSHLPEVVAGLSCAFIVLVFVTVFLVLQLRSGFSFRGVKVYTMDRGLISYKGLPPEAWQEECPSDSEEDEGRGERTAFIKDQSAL

As for `N#C/C(=C\c1ccc(Br)cc1)c1nc(-c2cc3cc(Br)ccc3oc2=O)cs1`, the Potency entry in experiment [1], in experiment [2], in experiment [3] and in experiment [4] was “inactive” in each case.
For `C[C@@H](NC(=O)c1ccc(Cl)cc1)c1c(-c2ccc(F)cc2)noc1C(=O)O`, the Potency result in experiment [1], in experiment [2], in [5] and in experiment [4] was “inactive” each time.
As for `O=c1c(O)c(Br)ccc2c(Br)c(O)c(O)c(O)c12`, the Potency in experiment [6] was 0.316 µM (active); in [1] it was 23.5 µM (active); in experiment [8], 39.8 µM (active); in experiment [9], 158 µM (active); in experiment [10] it was 89.1 µM (active). Besides, the result in [7] was inactive. In addition, the Potency entry in experiment [5] and in [11] was “inactive” each time.
Consider `CCCc1nn2c(=O)cc(COC(=O)c3ccccc3NC(=O)c3ccc(Cl)cc3)nc2s1`, for which the Potency in experiment [1] was 41.8 µM (active). Also, the Potency entry in experiment [8] and in experiment [12] was “inactive” in each case.
Turning to `O=C(CSc1ncccc1C(=O)Oc1ccccc1Cl)Nc1ccccc1Cl`, the Potency result in experiment [1], in experiment [8] and in experiment [12] was “inactive” throughout.
On to `COC(=O)c1ccc(NC(=O)CSc2ccc(-c3sc(-c4ccccc4)nc3C)nn2)cc1`, for which the Potency in experiment [1] is 46.9 µM (active). In addition, the Potency result in experiment [8] and in [12] was “inactive” each time.
For `O=C(CNc1nnc(-c2ccc([S+](=O)([O-])N3CCCC3)cc2)n1-c1ccccc1)Nc1ccc(C(=O)O)cc1`, the Potency entry in [1], in experiment [8] and in experiment [12] was “inactive” throughout.
As to `CC(NC(=O)C1CCN(S(=O)(=O)c2ccc3nc4c(c(C(=O)O)c3c2)CCCC4)CC1)c1ccccc1` (stereo unspecified), the Potency entry in experiment [1], in [8] and in [12] was “inactive” throughout.
